The values below come from PubChem BioAssay (NCI).

For the assay, the system named is HL-60(TB) leukemia. Description: NCI-60 one-dose screen, 48 h (100 = growth as untreated, 0 = no growth, -100 = all killed). The conditions noted are these: 10 µM unless noted.

The structures appear in SMILES notation. Several values for one entry are separate records, joined by “and”; a condition that tells them apart may be missing. Equal entries are not always repeated. The panel holds about 83,000 compounds, 20% with a hit somewhere; the sample as a whole holds those more often.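 Cell lines were cultured in 96-well plates, exposed to a single compound concentration, and assessed for percent growth 48 hours later.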 Values without a mark were called inactive. Activity calls are given as the source filed them. Rule for the calls: active = growth percent below 10; inactive = the rest.

On to `COc1ccc(CN2[C@H](C(=O)NCc3ccc(C(=O)NO)cc3)Cc3c([nH]c4ccccc34)[C@H]2C2CC2)cc1`, for which the growth is 11%.

Regarding `CN(C)c1nc(NCCNS(=O)(=O)c2ccc(C(=O)/C=C/c3ccc(Cl)cc3)cc2)nc(N2CCOCC2)n1`, the growth was 16.8%. Under `Cc1ccc(C(=O)CSc2nc3ccc(F)cc3c(=O)n2-c2ccc(Cl)cc2)cc1` stands 117%; under `Cn1cc(-c2nnc(N)nc2-c2c[nH]c3ccccc23)c2cccnc21`, 13.5%. As to `CCCCSc1nc(NCCc2c[nH]c3ccccc23)c(C#N)c(-c2ccc(F)cc2)n1`, the growth is 53.8%. Next, `O=C(CSc1nnc(-c2c[nH]c3ccccc23)n1-c1ccccc1)c1ccc(Br)cc1`: 44.5%. As to `Nc1nc(-c2ccccc2)cc(-c2cc3ccccc3nc2Cl)n1`, the growth is 51.6%. Turning to `CCCCNC(=S)Nc1ccc(OCc2nc3ccc(Cl)cc3[nH]2)cc1`, the growth is 13%. As to `N#Cc1ccc(NC(=O)CSc2ccc(-c3ccc(Br)cc3)nn2)cc1`, the growth is 82.9%.

As to `OCC1(CCCc2ccccc2)CCCN(c2nccc3ccccc23)C1` (configuration not stated), the growth is 22.7%. As for `COc1cc(CNC(=O)C[C@H](C)CCC=C(C)C)ccc1OCc1cn(-c2ccc(Cl)cc2Cl)nn1`, the growth was 95.5%.

Turning to `COc1ccc(C(=O)/C=C/c2ccc3c(c2)OCCO3)cc1S(N)(=O)=O`, the growth was 95.1%. On to `COc1ccc(N(C)c2cc(C#N)nc3ccccc23)cc1/C=C/C(=O)NO`, for which the growth is -28.7% (active). Next, `COc1cc2oc(-c3cccc(NC(=O)[C@H](CC(N)=O)NC(=O)OC(C)(C)C)c3)cc(=O)c2c(OC)c1OC`: 67.2%; `CCOC(=O)C(N=Nc1ccc(S(=O)(=O)N=C(N)N)cc1)C(C)=O` (configuration not stated): 96.4%; `O=CNc1ccc(-n2cnc3cc(-c4ccc(O)cc4)ccc32)cc1`: 64.2%.

For the compound `Cn1cc(-c2cc(N)n3nc(-c4c[nH]c5ccc(Br)cc45)cc3n2)c2cccnc21`, the growth was -49.9% (active). For the compound `O=C(CSc1nnc(-c2ccc3nc(-c4ccccc4)[nH]c3c2)o1)Nc1ccc(Br)cc1`, the growth is 51.3%. Under `CCOC(=O)/C=C/c1cccc2c1C(=O)NC(C)(c1cc3cc(Cl)ccc3oc1=O)N2` (configuration not stated) stands 2.37% (active); under `CCOC(=O)N/C(=C1/OCCN1C)[P+](c1ccccc1)(c1ccccc1)c1ccccc1`, 29.9%; under `COc1c(B(O)O)cc(F)cc1-c1nc2c(F)cc3[nH]ncc3c2c2c1CCCC2`, 1.83% (active). Consider `Fc1ccc(N2CC(Cn3c(C(F)(F)F)cc4c(Cl)ncnc43)C2)c(F)c1`, for which the growth was -40.3% (active). Under `COc1cc2oc(-c3cccc(C(=O)Nc4ccc(Cl)cc4)c3)cc(=O)c2c(OCCNC(=O)CNC(=O)OC(C)(C)C)c1OC` stands 55.5%; under `COc1ccc(-c2c(Nn3cnnn3)no[n+]2[O-])cc1`, 38.8%; under `CN1CCN(C(=O)CCN(C(=O)Oc2cc3c(c4ccccc24)[C@H](CCl)CN3C(=O)c2cc3cc(OCCCN4CCC4)ccc3[nH]2)[C@H]2CCSSC2)CC1`, -56.7% (active). For `COc1ccc(-c2cc(C(=O)NCc3ccccc3)nn2-c2ccc(S(C)(=O)=O)cc2)cc1OC`, the growth was 97%. Take `Cn1c(O)c(N=Nc2nc(-c3cc4ccccc4oc3=O)cs2)c2cc(Br)ccc21`: the growth is 96.6%. Turning to `CC1=C2C(=C[C@@](C)(COCOCCCl)[C@@H]2O)C(=O)[C@](C)(O)C12CC2`, the growth was -31.8% (active).

As to `COc1ccc(Nc2ncnc3sc4c(c23)CCN(Cc2ccccc2)C4)cc1`, the growth is 68.2%. Next, `Cc1ccc(-c2nc(C#N)c(S(=O)(=O)N3CCN(S(C)(=O)=O)CC3)o2)cc1`: 2.43% (active); `COc1ccc(C(=O)/C=C/c2ccc(OCc3ccccc3)c(OC)c2)cc1OC`: 5.55% (active); `COc1ccc(-c2nnc3c(/C=C/c4ccc(Br)cc4)nc4ccccc4n23)cc1`: 3.92% (active). Under `Cc1cccc2cc(-c3cc(-c4ccccc4)nc(=O)[nH]3)c(Cl)nc12` stands 55.3%; under `COc1c2c(cc3c1C(CCc1ccccc1)N(C)CC3)OCO2` (configuration not stated), -28.3% (active). As for `COc1cc(NC(=O)CSc2nnc(-c3ccc4nc(-c5ccc(Cl)cc5)[nH]c4c3)o2)cc(OC)c1OC`, the growth was 56.6%. Next, `S=c1c2ccccc2nc2n1CCc1c-2[nH]c2ccccc12`: 98%.

For the compound `COc1cccc(-c2ccnc(/N=C(\N)Nc3ccc(S(=O)(=O)Nc4nc(C)cc(C)n4)cc3)n2)c1`, the growth was 91.9%. Next, `COc1ccc(NC(=O)c2sc3nc(C(C)C)ccc3c2N)cc1`: 66.3%. Take `O=C(c1ccc(O)cc1)C1[C@H](c2ccc(Br)cc2)[C@@H](c2ccccc2)NC12C(=O)Nc1ccccc12` (some centres not stated): the growth is 50.5%.

For `Cn1nc(C(F)(F)F)cc1-c1cc(Cl)c(COc2ccc(Cl)cc2)c(-c2ccc(Cl)c(C(F)(F)F)c2)c1O`, the growth is -22.5% (active). Next, `COc1ccc(C=CC(=O)c2ccc(-n3c(C)nc4c(cnn4-c4ccccc4)c3=O)cc2)cc1`: 44.7%. As to `CC(=O)c1c2c(c3ccc4c5ccccc5ccc4n13)C(=O)c1ccccc1C2=O`, the growth is 94.2%. Turning to `CN(C)c1ccnc(CNCCSC2(c3ccccc3)c3ccccc3C=Cc3ccccc32)c1`, the growth was -42.8% (active). Next, `CCCn1c(=O)c2[nH]c(-c3ccc(OCc4nc5ccc(F)cc5[nH]4)cc3)nc2n(CCC)c1=O`: 38.2%. Regarding `C/C(=N\N=C\c1cc([N+](=O)[O-])ccc1Cl)c1ccc2c(c1)Nc1ccccc1S2`, the growth was 84.6%. In the case of `COc1cc2oc(-c3cccc(C(=O)Nc4ccc(Cl)cc4)c3)cc(=O)c2c(OCC(=O)N[C@@H](Cc2ccccc2)C(=O)O)c1OC`, the growth was 115%. For `NCCCCn1c(SCCc2c[nH]c3ccccc23)nnc1-c1ccc2ccccc2n1`, the growth is -64.6% (active). Next, `O=C1Nc2cc(Cl)ccc2/C1=C/c1cccc(OCc2ccccn2)c1`: -9.79% (active); `O=C(Cn1c(/C=C/c2ccccc2)nc2ccccc2c1=O)Nc1ccccc1`: 64.7%; `COc1ccc2c(c1)c(-c1cc3nc(-c4cn(C)c5ncccc45)cc(N)n3n1)cn2C`: -66.3% (active). For the compound `COc1cc(-c2nc3cc(Cl)c(Cl)cc3[nH]2)ccc1OCc1nnc(-c2cccs2)o1`, the growth was 72%. Under `Cn1cc(-c2cc3nc(-c4c[nH]c5ccc(Cl)cc45)cc(N)n3n2)c2ccccc21` stands -34.2% (active); under `S=C(Nc1ccc(OCc2nc3ccccc3[nH]2)cc1)NC1CCCCC1`, 103%; under `O=C(c1ccc(O)cc1)C1[C@H](c2ccc(Cl)cc2)[C@@H](c2ccccc2)NC12C(=O)Nc1ccc(Br)cc12` (some centres not stated), -33.9% (active).

As for `Cc1sc2c(c1C)C(c1ccc(Cl)cc1)=N[C@@H](CC(=O)NCCCCCNC(=O)COc1ccc(C3CCC(=O)NC3=O)cc1)c1nnc(C)n1-2` (some centres not stated), the growth is -16.6% (active).

Turning to `O=C(CN1CCN(c2ncnc3c2cnn3-c2ccccc2)CC1)Nc1ccc(Br)cc1`, the growth is 64.3%. `CN(C(=O)CN1C(=O)/C(=C/c2ccco2)SC1=S)C1CCS(=O)(=O)C1` (configuration not stated): the growth was 81.6%. As for `CO[C@H]1CSS[C@@H]1Cn1nc(-c2ccc(Oc3ccccc3)cc2)c2c(N)ncnc21`, the growth is 8.96% (active). Under `Cc1ccc(C(=O)NNC(=O)CSc2nc3ccccc3c(=O)[nH]2)cc1` stands 93.3%. On to `O=C(NO)c1ccc(CNC(=O)[C@H]2Cc3c([nH]c4ccccc34)[C@H](c3ccc(Cl)cc3)N2)cc1`, for which the growth was 4.62% (active).

For `CCCCn1c(O)c(N=Nc2nc(-c3cc4ccccc4oc3=O)cs2)c2cc(Br)ccc21`, the growth is 101%. Under `C#CCOc1cc(N(CC)CC)ccc1C(C(=O)NC(C)(C)C)N(C(=O)C1CCc2cc(F)ccc2O1)c1ccc(F)cc1` (configuration not stated) stands 3.9% (active).

In the case of `Cc1cc(C(NC(=O)C2CC3(CC(Nc4cccc5c4C(=O)N(C4CCC(=O)NC4=O)C5=O)C3)C2)c2ccc3c(c2)OC(F)(F)O3)c(O)c2ncccc12` (configuration not stated), the growth is -16.4% (active). On to `Nc1cccc(-n2c(COc3ccc(I)cc3)nc3ccccc32)c1`, for which the growth is 118% and 98%. For `O=C(COc1ccc2c(c1)CCCC(=O)N2)NCc1ccccc1`, the growth was 70.4%. Next, `CC(C)C[C@H](NC(=O)[C@@H]1CCCCCCCCCCC(=O)N[C@@H](CC(=O)N2CCC[C@@H]2C2CCCC2)C(=O)N1)B(O)O`: -33.3% (active); `Nc1nc(C(F)(F)F)cs1`: 102%.

As to `O=C(Nc1cc(Cl)cc(Cl)c1)Nc1cc(Cl)cc(Cl)c1`, the growth was -15.1% (active). As for `O=S(=O)(c1nc(-c2ccc(Br)cc2)oc1-c1ccc(Cl)cc1)N1CCCC(O)C1` (configuration not stated), the growth is 31.4%. As to `COc1ccc(Cc2nn(CC(=O)N/N=C/c3ccc([N+](=O)[O-])cc3)c(=O)c3c(C)noc23)cc1`, the growth is 109%.

Regarding `O=S(=O)(Nc1ncccn1)c1ccc(-n2c(-c3ccccc3)nc(-c3ccccc3)c2-c2ccccc2)cc1`, the growth was 95.5%. With `O=C(Cn1c(/C=C/c2ccccc2)nc2ccccc2c1=O)Nc1ccc(Cl)cc1`, the growth is 99.2%. Under `COc1ccc(-c2ccc(SCC(=O)Nc3ccc(S(N)(=O)=O)cc3Br)nn2)cc1` stands 94.9%; under `C=C1CC[C@@H]2[C@]3(C)COC(c4cn[nH]c4-c4ccc(C)cc4)O[C@@H]3CC[C@@]2(C)[C@@H]1C/C=C1/C(=O)OCC1O` (some centres not stated), 7.26% (active).

On to `N#CC1=C(c2cccs2)Nc2c(c(-c3ccccc3)nn2-c2ccccc2)C12C(=O)Nc1ccccc12` (configuration not stated), for which the growth was 0.7% (active). Under `O=C(CN1C(=O)/C(=C/c2ccccc2Cl)SC1=S)N1CCOCC1` stands 90.2%; under `COc1sc(/C=N/NC(=O)c2[nH]c3ccc(Br)cc3c2-c2ccccc2)cc1Cl`, -42.8% (active).
